The AC50 is the midpoint of the concentration-response curve, whichever way the signal moves.

Each structure is given as a SMILES string. Where “and” joins values, the source holds several entries; their conditions need not be identical. Equal values may be shown once. Some compounds were tested as several samples or in several runs, with calls that do not always agree. Calls of active or inactive are those of the source. How the source made its calls: active means hit-call score of the fitted dose curve at least 0.9, where 1 is the maximum; inactive means score below 0.9.

Test [1] addresses Transcription factor E2F1 (Homo sapiens) (UniProt Q01094). The test can be described thus: ATG_E2F_CIS: Attagene CIS-FACTORIAL HepG2 Assay for human E2F Transcription Factor 1 (AID 2282935). The conditions noted are these: HepG2 Attagene cis-reporter, E2F reporter RNA transcripts; actives raise or lower the signal. A digest of the protocol:
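Total RNA from 24 h-treated, reporter-transfected HepG2 cells undergoes DNase I treatment, oligo(dT) reverse transcription, PCR and 6-FAM primer extension before capillary electrophoresis.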

Test [2] is described as follows: ATG_E_Box_CIS: Attagene CIS-FACTORIAL HepG2 Assay for human Enhancer Box (E-box) (AID 2282936). The conditions noted are these: HepG2 E-box cis-reporter transcription, actives raise or lower the signal. A digest of the protocol: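 DMSO served as negative control and baseline for bidirectional fitting. Human hepatoma HepG2 cells, transiently transfected with cis-reporter constructs, were dosed 24 h; reporter mRNA read by RT-PCR and capillary electrophoresis.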

Test [3] in a line: ATG_M_61_CIS: Attagene CIS-FACTORIAL HepG2 Assay for M61 Transcription Factor (Internal Marker) (AID 2282937). The conditions noted are these: HepG2 Attagene CIS-FACTORIAL M61 internal marker reporter; actives raise or lower the signal. The procedure, abridged:
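Readout is reporter mRNA by RT-PCR, fluorescent primer extension and capillary electrophoresis, with gain or loss fitted relative to DMSO. Transfected HepG2 cells carrying endogenous-TF-driven cis reporters were exposed to chemicals for 24 hours.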

A short description of test [4]: ATG_EGR_CIS: Attagene CIS-FACTORIAL HepG2 Assay for human Early Growth Response 1 (EGR1) (AID 2282938). The conditions noted are these: HepG2 Attagene CIS-FACTORIAL EGR reporter mRNA; actives raise or lower the signal. A digest of the protocol: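 After 24 h compound exposure, RNA from reporter-transfected HepG2 cells was reverse-transcribed, PCR-amplified, fluorescently labelled and resolved by capillary electrophoresis. EGR1 reporter transcript changes, up or down, were fitted against DMSO, reflecting endogenous transcription-factor activity.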

Test [5] is described as follows: ATG_M_19_CIS: Attagene CIS-FACTORIAL HepG2 Assay for M19 Transcription Factor (Internal Marker) (AID 2282939). The conditions noted are these: HepG2 Attagene CIS-FACTORIAL M19 internal marker reporter; actives raise or lower the signal. The procedure, abridged:
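Readout: fluorescent reporter-transcript fragments by capillary electrophoresis after RT-PCR. Human HepG2 liver cells carried transfected MRTU constructs reporting endogenous transcription-factor activity; exposure 24 h. Gain or loss of signal fitted relative to DMSO.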

The nature of test [6]: ATG_ERE_CIS: Attagene CIS-FACTORIAL HepG2 Assay for Estrogen Response Element (ERE) (AID 2282940). The conditions noted are these: HepG2 ERE cis-reporter, Attagene RNA transcript; actives raise or lower the signal. The procedure, abridged: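 Readout: reporter mRNA induction by RT-PCR, FAM-labelled primer extension, HpaI digestion and capillary electrophoresis, 24 h after dosing transfected HepG2 cells. Endogenous transcription factors act on cis-element-regulated reporters. Gain or loss fitted against DMSO.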

Test [7] can be described thus: ATG_Ets_CIS: Attagene CIS-FACTORIAL HepG2 Assay for human Erythroblast Transformation Specific (ETS) (AID 2282941). The conditions noted are these: HepG2 ETS cis-reporter transcription, actives raise or lower the signal. The procedure, abridged:
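HepG2 cells transfected with multiple cis-regulated reporter units measuring endogenous ETS-driven transcription, 24 h after dosing. Reporter mRNA quantified by RT-PCR with capillary electrophoresis; bidirectional fit relative to DMSO.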

Test [8] has as its target Hepatocyte nuclear factor 3-beta (Homo sapiens) (UniProt Q9Y261). The test can be described thus: ATG_FoxA2_CIS: Attagene CIS-FACTORIAL HepG2 Assay for human Forkhead box A2 (FOXA2) (AID 2282942). The conditions noted are these: HepG2 cis-reporter transcription factor activity, 24 h; actives raise or lower the signal. A digest of the protocol:
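Endogenous transcription factor activity is captured via cis-element-driven reporter transcripts in transfected HepG2. Total RNA taken at 24 h post-dosing; labelled RT-PCR products resolved by capillary electrophoresis. Gain or loss fitted versus DMSO.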

Test [9] is described as follows: ATG_FoxO_CIS: Attagene CIS-FACTORIAL HepG2 Assay for human Forkhead box O (FoxO) (AID 2282943). The conditions noted are these: HepG2 Attagene cis-reporter, FoxO element, mRNA; actives raise or lower the signal. The procedure, abridged: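 Endogenous transcription factor activity read from multiplexed cis-promoter reporter transcripts in transiently transfected HepG2, 24 h after dosing. Reporter RNA measured via RT-PCR plus capillary electrophoresis of FAM-labeled products; gain or loss relative to DMSO.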

Test [10] can be described thus: ATG_GATA_CIS: Attagene CIS-FACTORIAL HepG2 Assay for human GATA Binding Protein (AID 2282944). The conditions noted are these: HepG2 GATA cis-element reporter, Attagene multiplex mRNA; actives raise or lower the signal. The procedure, abridged:
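Read-out: fluorescent reporter mRNA fragments resolved by capillary electrophoresis after RT-PCR. Human liver HepG2 cells carried transiently transfected cis-regulated reporter constructs; chemicals incubated 24 h; gain or loss of signal fitted relative to DMSO.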

Sequence of Transcription factor E2F1 (Homo sapiens) (Q01094 whole entry, looked up): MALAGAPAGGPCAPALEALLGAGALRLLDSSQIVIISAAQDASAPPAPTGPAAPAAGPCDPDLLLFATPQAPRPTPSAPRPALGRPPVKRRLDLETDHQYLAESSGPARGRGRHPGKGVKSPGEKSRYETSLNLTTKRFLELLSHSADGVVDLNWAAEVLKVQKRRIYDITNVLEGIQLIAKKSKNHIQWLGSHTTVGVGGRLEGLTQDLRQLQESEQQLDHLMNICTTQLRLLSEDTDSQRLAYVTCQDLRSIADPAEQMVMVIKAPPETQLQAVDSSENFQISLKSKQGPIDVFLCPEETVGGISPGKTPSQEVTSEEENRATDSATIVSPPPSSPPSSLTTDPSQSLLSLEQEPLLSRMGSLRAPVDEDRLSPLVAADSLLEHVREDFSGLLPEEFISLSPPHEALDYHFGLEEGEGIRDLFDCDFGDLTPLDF
Sequence of Hepatocyte nuclear factor 3-beta (Homo sapiens) (Q9Y261 whole entry, looked up): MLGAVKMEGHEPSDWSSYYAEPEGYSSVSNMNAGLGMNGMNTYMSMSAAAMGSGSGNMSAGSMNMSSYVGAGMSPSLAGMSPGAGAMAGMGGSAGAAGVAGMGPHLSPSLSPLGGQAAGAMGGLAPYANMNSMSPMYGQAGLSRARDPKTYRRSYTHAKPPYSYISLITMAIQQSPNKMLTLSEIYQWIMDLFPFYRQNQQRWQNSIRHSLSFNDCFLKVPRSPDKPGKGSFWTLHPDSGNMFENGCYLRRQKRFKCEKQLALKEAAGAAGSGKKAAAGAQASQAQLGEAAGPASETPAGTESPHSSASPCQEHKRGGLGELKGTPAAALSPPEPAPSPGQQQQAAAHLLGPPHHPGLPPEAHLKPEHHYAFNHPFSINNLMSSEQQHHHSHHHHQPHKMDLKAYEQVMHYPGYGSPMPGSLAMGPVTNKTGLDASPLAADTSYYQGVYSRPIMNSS

As for `CCOC1Oc2ccc(OS(C)(=O)=O)cc2C1(C)C` (stereo unspecified), the compound was classed as inactive in test [1], in [2], in test [3], in test [4], in test [5] and in test [6]. Moreover, the compound was called inactive in [7], in test [8], in test [9] and in [10].

Consider `CCC(C)(NC(=O)c1cc(Cl)c(C)c(Cl)c1)C(=O)CCl` (stereo unspecified), for which the result in test [1], in test [2], in test [3], in test [4], in test [5] and in [6] was inactive. Besides, the outcome in test [7], in test [8], in test [9] and in test [10] was inactive.

Take `O=[N+]([O-])c1c(Cl)c(Cl)c(Cl)c(Cl)c1Cl`: the compound was called inactive in test [1], in [2], in test [3], in [5], in test [7] and in test [8]. Moreover, the compound was classed as inactive in [9] and in test [10]. Also, the concentration at half-maximal activity (AC50) in [4] is 90.8 µM (active); in test [6], 12.9 µM (active).

On to `Clc1ccccc1-c1nnc(-c2ccccc2Cl)nn1`, for which the result in [1], in test [2], in [3], in test [4], in test [5] and in test [6] was inactive. Moreover, the compound was classed as inactive in [7], in test [8], in test [9] and in test [10].

As for `O=S(=O)(O)C(F)(F)C(F)(F)C(F)(F)C(F)(F)C(F)(F)C(F)(F)C(F)(F)C(F)(F)F`, the concentration at half-maximal activity (AC50) in test [1] was 128 µM (active) and 48.9 µM (active); in test [2], 134 µM (active); in [4], 102 µM (active); in test [5], 153 µM (active); in [7], 56.1 µM (active) and 233 µM (active); in test [9] it was 143 µM (active) and 58.9 µM (active) and 223 µM (active). In addition, in test [10], the half-maximal activity concentration (AC50) is 44.4 µM (active). In addition, the compound was called inactive in test [1], in test [2], in test [3], in [4], in test [5] and in test [7]. Besides, the compound was classed as inactive in test [8], in test [9] and in test [10].

For the compound `CNC(=O)Oc1ccccc1OC(C)C`, the compound was called inactive in [1], in test [2], in test [3], in test [4], in test [5] and in test [6]. For the same compound, the compound was classed as inactive in [7], in test [8], in test [9] and in test [10].

As to `O=C(Nc1ccccc1)Nc1cnns1`, the result in test [1], in test [2], in test [3], in test [5], in [6] and in [7] was inactive. The compound was classed as inactive in test [8], in [9] and in test [10]. Besides, the half-maximal activity concentration (AC50) in [4] is 90.3 µM (active).

For the compound `CCc1ccc(C(=O)NN(C(=O)c2cc(C)cc(C)c2)C(C)(C)C)cc1`, the compound was classed as inactive in test [1], in test [2], in [3], in [5], in test [6] and in test [7]. In addition, the compound was classed as inactive in test [8], in test [9] and in test [10]. Also, the AC50 in test [4] was 16.5 µM (active).

Turning to `CCC(C)Nc1c([N+](=O)[O-])cc(C(C)(C)C)cc1[N+](=O)[O-]` (stereo unspecified), the result in [1], in [2], in test [3], in test [4], in test [5] and in test [7] was inactive. Further, the compound was classed as inactive in test [8], in test [9] and in test [10]. The half-maximal activity concentration (AC50) in test [6] was 5.96 µM (active).

Regarding `O=C(NC(=O)c1c(F)cccc1F)Nc1ccc(OC(F)(F)C(F)OC(F)(F)F)c(Cl)c1` (stereo unspecified), the call in test [1], in [2], in test [3], in test [4], in test [5] and in test [6] was inactive. In addition, the call in test [7], in [8], in [9] and in test [10] was inactive.

In the case of `OCCOc1ccccc1`, the outcome in [1], in test [2], in test [3], in test [4], in test [5] and in [6] was inactive. Also, the compound was classed as inactive in [7], in [8], in test [9] and in test [10].

With `COc1cc(OC)nc(NC(=O)NS(=O)(=O)c2cc(NC=O)ccc2C(=O)N(C)C)n1`, the outcome in test [1], in test [2], in [3], in [4], in test [5] and in [6] was inactive. Further, the compound was called inactive in test [7], in test [8], in test [9] and in [10].

(Values after PubChem BioAssay (EPA / NIEHS).)
